Data taken from the supplement of paper PMC11001985.

Experiments:
Assay in all cases: lysine labeling ratio R10:1 (500 µM / 50 µM probe), SILAC-ABPP in living cells; higher = lower intrinsic lysine reactivity toward the probe, active = 2 or less
Conditions in all cases: HeLa; probe concentrations 500 vs 50 µM
[1] = molecular target: ACLY (lysine site: K1080) (UniProt P53396)
Procedure, shortened: (§1)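 Forward and reverse SILAC label swaps were used with living light and heavy HeLa cells in PBS at room temperature, which were given an alkyne-tagged, disulfide-linked lysine probe at 50 µM or 500 µM. R is the per-lysine filtered median high-probe/low-probe MS1 peptide ratio, with the median then taken across both swap directions. Values are limited to 20.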

[2] = molecular target: ACLY (lysine site: K272) (UniProt P53396)
Procedure, shortened: as §1

[3] = molecular target: ACLY (lysine site: K780) (UniProt P53396)
Procedure, shortened: as §1

[4] = molecular target: ACLY (lysine site: K836) (UniProt P53396)
Procedure, shortened: as §1

[5] = molecular target: ACLY (lysine site: K968) (UniProt P53396)
Procedure, shortened: as §1

[6] = molecular target: ACLY (lysine site: K978) (UniProt P53396)
Procedure, shortened: as §1

[7] = molecular target: ADAM10 (lysine site: K273) (UniProt O14672)
Procedure, shortened: as §1

[8] = molecular target: ADAM10 (lysine site: K410) (UniProt O14672)
Procedure, shortened: as §1

[9] = molecular target: ADAM10 (lysine site: K601) (UniProt O14672)
Procedure, shortened: as §1

[10] = molecular target: BACE2 (lysine site: K299) (UniProt Q9Y5Z0)
Procedure, shortened: as §1

[11] = molecular target: BSG (lysine site: K264) (UniProt P35613)
Sequence of BSG (lysine site: K264) (P35613 whole entry): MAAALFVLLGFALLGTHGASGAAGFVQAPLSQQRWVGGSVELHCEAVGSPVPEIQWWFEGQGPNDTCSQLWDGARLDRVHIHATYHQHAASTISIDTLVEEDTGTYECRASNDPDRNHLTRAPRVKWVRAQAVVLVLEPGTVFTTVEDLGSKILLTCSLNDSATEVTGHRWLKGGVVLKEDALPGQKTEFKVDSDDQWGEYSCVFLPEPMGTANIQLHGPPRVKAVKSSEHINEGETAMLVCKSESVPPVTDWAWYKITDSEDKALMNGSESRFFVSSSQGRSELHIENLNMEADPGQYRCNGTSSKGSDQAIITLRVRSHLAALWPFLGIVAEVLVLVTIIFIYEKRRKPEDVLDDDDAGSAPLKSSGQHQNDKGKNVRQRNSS
Procedure, shortened: as §1

[12] = molecular target: CALR (lysine site: K159) (UniProt P27797)
Procedure, shortened: as §1

[13] = molecular target: CALR (lysine site: K360) (UniProt P27797)
Procedure, shortened: as §1

[14] = molecular target: CALR (lysine site: K64) (UniProt P27797)
Procedure, shortened: as §1

[15] = molecular target: CAV1 (lysine site: K47) (UniProt Q03135)
Sequence of CAV1 (lysine site: K47) (Q03135 whole entry): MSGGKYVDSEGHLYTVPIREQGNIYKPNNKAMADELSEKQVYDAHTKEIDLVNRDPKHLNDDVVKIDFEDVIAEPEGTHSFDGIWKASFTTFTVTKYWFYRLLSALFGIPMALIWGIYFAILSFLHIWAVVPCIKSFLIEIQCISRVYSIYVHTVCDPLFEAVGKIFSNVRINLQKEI
Procedure, shortened: as §1

[16] = molecular target: CDC37 (lysine site: K60) (UniProt Q16543)
Sequence of CDC37 (lysine site: K60) (Q16543 whole entry): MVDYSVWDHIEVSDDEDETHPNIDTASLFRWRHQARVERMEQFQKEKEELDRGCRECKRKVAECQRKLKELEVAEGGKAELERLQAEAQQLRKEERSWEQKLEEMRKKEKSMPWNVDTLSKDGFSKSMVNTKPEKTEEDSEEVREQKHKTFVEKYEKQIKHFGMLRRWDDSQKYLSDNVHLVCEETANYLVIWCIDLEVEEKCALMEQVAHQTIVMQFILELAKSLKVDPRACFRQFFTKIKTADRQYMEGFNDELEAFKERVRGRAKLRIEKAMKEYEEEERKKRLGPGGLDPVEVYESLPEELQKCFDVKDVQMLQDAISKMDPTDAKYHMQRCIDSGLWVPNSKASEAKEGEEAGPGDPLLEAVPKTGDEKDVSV
Procedure, shortened: as §1

[17] = molecular target: CSDE1 (lysine site: K307) (UniProt O75534)
Procedure, shortened: as §1

[18] = molecular target: CSTB (lysine site: K91) (UniProt P04080)
Procedure, shortened: as §1

[19] = molecular target: DDX50 (lysine site: K271) (UniProt Q9BQ39)
Procedure, shortened: as §1

[20] = molecular target: DDX50 (lysine site: K432) (UniProt Q9BQ39)
Procedure, shortened: as §1

[21] = molecular target: GART (lysine site: K251) (UniProt P22102)
Procedure, shortened: as §1

[22] = molecular target: HNRNPF (lysine site: K224) (UniProt P52597)
Procedure, shortened: as §1

[23] = molecular target: HNRNPF (lysine site: K87) (UniProt P52597)
Procedure, shortened: as §1

[24] = molecular target: HNRNPF (lysine site: K98) (UniProt P52597)
Procedure, shortened: as §1

[25] = molecular target: HYOU1 (lysine site: K797) (UniProt Q9Y4L1)
Sequence of HYOU1 (lysine site: K797) (Q9Y4L1 whole entry): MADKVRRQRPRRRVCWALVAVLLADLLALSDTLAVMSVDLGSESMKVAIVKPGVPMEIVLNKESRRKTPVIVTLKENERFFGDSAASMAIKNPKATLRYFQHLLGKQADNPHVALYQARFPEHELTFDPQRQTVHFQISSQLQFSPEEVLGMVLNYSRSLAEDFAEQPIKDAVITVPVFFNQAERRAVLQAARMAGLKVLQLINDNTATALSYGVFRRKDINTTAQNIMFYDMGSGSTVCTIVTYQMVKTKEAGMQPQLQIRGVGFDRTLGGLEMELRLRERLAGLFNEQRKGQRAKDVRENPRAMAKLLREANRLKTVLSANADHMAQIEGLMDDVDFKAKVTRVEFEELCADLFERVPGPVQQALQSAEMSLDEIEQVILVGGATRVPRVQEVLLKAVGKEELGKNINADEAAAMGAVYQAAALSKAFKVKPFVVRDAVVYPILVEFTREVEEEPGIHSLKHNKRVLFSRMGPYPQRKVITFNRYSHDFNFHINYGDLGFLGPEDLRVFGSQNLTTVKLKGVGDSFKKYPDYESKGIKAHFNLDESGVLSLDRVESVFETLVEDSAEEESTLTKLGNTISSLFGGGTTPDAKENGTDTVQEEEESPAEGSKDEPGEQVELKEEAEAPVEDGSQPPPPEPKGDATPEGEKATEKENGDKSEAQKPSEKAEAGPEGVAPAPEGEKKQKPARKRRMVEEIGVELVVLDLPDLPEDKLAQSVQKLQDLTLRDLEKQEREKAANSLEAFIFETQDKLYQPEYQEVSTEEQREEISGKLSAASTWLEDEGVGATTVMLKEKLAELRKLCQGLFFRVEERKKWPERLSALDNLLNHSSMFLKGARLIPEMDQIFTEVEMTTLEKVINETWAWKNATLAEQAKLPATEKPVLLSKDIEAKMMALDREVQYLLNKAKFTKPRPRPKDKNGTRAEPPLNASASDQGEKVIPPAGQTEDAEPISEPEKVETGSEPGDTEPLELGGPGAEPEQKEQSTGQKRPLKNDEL
Procedure, shortened: as §1

[26] = molecular target: ITIH2 (lysine site: K148) (UniProt P19823)
Sequence of ITIH2 (lysine site: K148) (P19823 whole entry): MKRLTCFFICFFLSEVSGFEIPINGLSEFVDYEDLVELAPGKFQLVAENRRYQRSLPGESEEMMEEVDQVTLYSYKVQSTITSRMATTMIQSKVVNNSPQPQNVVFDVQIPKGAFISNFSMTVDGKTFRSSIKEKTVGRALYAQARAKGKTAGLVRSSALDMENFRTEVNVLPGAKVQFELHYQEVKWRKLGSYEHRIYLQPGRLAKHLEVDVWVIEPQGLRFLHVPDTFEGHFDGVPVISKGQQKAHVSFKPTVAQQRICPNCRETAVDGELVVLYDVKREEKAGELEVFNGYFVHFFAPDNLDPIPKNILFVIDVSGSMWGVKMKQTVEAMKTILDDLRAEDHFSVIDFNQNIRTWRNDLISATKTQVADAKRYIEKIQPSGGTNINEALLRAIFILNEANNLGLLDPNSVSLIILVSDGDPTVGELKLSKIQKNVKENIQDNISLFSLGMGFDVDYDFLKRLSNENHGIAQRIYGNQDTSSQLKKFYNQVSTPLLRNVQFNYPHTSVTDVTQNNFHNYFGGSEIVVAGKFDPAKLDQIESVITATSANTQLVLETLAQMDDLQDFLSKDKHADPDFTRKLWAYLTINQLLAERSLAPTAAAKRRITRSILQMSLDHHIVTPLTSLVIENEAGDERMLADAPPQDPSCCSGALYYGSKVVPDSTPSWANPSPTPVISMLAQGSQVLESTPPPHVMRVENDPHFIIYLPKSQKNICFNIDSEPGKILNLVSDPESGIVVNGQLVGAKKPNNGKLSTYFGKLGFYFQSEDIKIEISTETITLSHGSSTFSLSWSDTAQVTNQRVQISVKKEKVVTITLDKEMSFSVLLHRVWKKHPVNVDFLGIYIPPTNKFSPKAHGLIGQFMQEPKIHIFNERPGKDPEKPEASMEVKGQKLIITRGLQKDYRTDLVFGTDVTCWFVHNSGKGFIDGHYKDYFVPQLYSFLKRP
Procedure, shortened: as §1

[27] = molecular target: ITIH2 (lysine site: K150) (UniProt P19823)
Sequence of ITIH2 (lysine site: K150) (P19823 whole entry): as above
Procedure, shortened: as §1

[28] = molecular target: ITIH2 (lysine site: K190) (UniProt P19823)
Sequence of ITIH2 (lysine site: K190) (P19823 whole entry): as above
Procedure, shortened: as §1

[29] = molecular target: LMAN2 (lysine site: K303) (UniProt Q12907)
Procedure, shortened: as §1

[30] = molecular target: MDH2 (lysine site: K185) (UniProt P40926)
Sequence of MDH2 (lysine site: K185) (P40926 whole entry): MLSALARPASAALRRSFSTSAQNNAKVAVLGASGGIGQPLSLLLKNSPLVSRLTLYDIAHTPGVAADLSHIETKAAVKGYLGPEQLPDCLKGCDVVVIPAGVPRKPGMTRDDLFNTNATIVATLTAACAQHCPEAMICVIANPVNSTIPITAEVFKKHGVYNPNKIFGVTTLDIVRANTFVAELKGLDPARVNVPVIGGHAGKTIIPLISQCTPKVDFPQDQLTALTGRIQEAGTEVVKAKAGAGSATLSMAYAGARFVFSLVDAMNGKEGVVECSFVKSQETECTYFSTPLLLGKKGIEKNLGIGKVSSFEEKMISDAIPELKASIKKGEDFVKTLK
Procedure, shortened: as §1

[31] = molecular target: NCR3LG1 (lysine site: K101) (UniProt Q68D85)
Procedure, shortened: as §1

[32] = molecular target: NECTIN2 (lysine site: K97) (UniProt Q92692)
Procedure, shortened: as §1

[33] = molecular target: PHB (lysine site: K240) (UniProt P35232)
Sequence of PHB (lysine site: K240) (P35232 whole entry): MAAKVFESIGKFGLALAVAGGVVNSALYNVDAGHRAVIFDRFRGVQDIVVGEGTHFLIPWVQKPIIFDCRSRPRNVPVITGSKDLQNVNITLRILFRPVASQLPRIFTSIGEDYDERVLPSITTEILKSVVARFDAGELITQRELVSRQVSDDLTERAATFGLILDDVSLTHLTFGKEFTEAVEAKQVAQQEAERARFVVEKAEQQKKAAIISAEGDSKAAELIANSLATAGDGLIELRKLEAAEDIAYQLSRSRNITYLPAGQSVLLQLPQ
Procedure, shortened: as §1

[34] = molecular target: PODXL (lysine site: K385) (UniProt O00592)
Procedure, shortened: as §1

[35] = molecular target: PODXL (lysine site: K394) (UniProt O00592)
Procedure, shortened: as §1

[36] = molecular target: PODXL (lysine site: K418) (UniProt O00592)
Procedure, shortened: as §1

[37] = molecular target: PODXL (lysine site: K422) (UniProt O00592)
Procedure, shortened: as §1

[38] = molecular target: PODXL (lysine site: K444) (UniProt O00592)
Procedure, shortened: as §1

[39] = molecular target: PSMD6 (lysine site: K130) (UniProt Q15008)
Procedure, shortened: as §1

[40] = molecular target: PSMD6 (lysine site: K372) (UniProt Q15008)
Procedure, shortened: as §1

[41] = molecular target: PTPRK (lysine site: K227) (UniProt Q15262)
Procedure, shortened: as §1

[42] = molecular target: PTPRK (lysine site: K244) (UniProt Q15262)
Procedure, shortened: as §1

[43] = molecular target: PTPRK (lysine site: K262) (UniProt Q15262)
Procedure, shortened: as §1

[44] = molecular target: PTPRK (lysine site: K394) (UniProt Q15262)
Procedure, shortened: as §1

[45] = molecular target: PTPRK (lysine site: K397) (UniProt Q15262)
Procedure, shortened: as §1

[46] = molecular target: PTPRK (lysine site: K722) (UniProt Q15262)
Procedure, shortened: as §1

[47] = molecular target: SACM1L (lysine site: K483) (UniProt Q9NTJ5)
Procedure, shortened: as §1

[48] = molecular target: SLC25A3 (lysine site: K218) (UniProt Q00325)
Procedure, shortened: as §1

[49] = molecular target: SLC25A3 (lysine site: K234) (UniProt Q00325)
Procedure, shortened: as §1

[50] = molecular target: SLC25A3 (lysine site: K252) (UniProt Q00325)
Procedure, shortened: as §1

[51] = molecular target: SLC25A3 (lysine site: K304) (UniProt Q00325)
Procedure, shortened: as §1

[52] = molecular target: SLC25A3 (lysine site: K313) (UniProt Q00325)
Procedure, shortened: as §1

[53] = molecular target: SNAP23 (lysine site: K64) (UniProt O00161)
Procedure, shortened: as §1

[54] = molecular target: TMED10 (lysine site: K145) (UniProt P49755)
Procedure, shortened: as §1

[55] = molecular target: TPBG (lysine site: K328) (UniProt Q13641)
Sequence of TPBG (lysine site: K328) (Q13641 whole entry): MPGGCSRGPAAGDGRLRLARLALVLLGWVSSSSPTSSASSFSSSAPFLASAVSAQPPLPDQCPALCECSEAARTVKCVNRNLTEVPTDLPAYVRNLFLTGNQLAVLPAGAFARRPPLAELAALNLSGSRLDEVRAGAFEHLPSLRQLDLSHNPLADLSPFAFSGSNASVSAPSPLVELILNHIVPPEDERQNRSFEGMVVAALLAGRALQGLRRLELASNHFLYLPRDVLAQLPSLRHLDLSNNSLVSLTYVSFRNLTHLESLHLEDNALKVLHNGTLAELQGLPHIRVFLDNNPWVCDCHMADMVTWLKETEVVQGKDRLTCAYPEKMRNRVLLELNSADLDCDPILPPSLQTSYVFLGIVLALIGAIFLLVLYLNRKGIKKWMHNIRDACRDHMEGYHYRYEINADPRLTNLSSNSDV
Procedure, shortened: as §1

[56] = molecular target: TPBG (lysine site: K76) (UniProt Q13641)
Sequence of TPBG (lysine site: K76) (Q13641 whole entry): as above
Procedure, shortened: as §1

[57] = molecular target: TSPAN14 (lysine site: K132) (UniProt Q8NG11)
Procedure, shortened: as §1

[58] = molecular target: UniProt P08729 (lysine site: K273)
Sequence of UniProt P08729 (lysine site: K273) (P08729 whole entry): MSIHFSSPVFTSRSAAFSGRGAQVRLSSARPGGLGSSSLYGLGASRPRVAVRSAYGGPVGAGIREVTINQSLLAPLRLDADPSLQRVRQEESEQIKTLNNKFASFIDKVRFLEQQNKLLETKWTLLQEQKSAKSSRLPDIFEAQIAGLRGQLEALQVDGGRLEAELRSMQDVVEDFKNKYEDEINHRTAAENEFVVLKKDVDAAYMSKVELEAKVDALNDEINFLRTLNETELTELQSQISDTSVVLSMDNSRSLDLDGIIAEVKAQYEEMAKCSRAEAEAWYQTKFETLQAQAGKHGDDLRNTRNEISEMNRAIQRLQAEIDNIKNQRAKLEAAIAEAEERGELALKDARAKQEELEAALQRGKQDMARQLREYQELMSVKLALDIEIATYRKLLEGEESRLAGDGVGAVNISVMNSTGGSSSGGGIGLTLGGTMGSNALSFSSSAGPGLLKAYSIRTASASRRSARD
Procedure, shortened: as §1

[59] = molecular target: UniProt P08729 (lysine site: K296)
Sequence of UniProt P08729 (lysine site: K296) (P08729 whole entry): as above
Procedure, shortened: as §1

[60] = molecular target: UniProt P08729 (lysine site: K326)
Sequence of UniProt P08729 (lysine site: K326) (P08729 whole entry): as above
Procedure, shortened: as §1

[61] = molecular target: UniProt P08729 (lysine site: K331)
Sequence of UniProt P08729 (lysine site: K331) (P08729 whole entry): as above
Procedure, shortened: as §1

[62] = molecular target: UniProt P08729 (lysine site: K353)
Sequence of UniProt P08729 (lysine site: K353) (P08729 whole entry): as above
Procedure, shortened: as §1

[63] = molecular target: UniProt P08913 (lysine site: K190)
Procedure, shortened: as §1

[64] = molecular target: UniProt P50895 (lysine site: K482)
Procedure, shortened: as §1

[65] = molecular target: UniProt P50895 (lysine site: K531)
Procedure, shortened: as §1

[66] = molecular target: UniProt Q6ZS17 (lysine site: K71)
Procedure, shortened: as §1

[67] = molecular target: WLS (lysine site: K161) (UniProt Q5T9L3)
Procedure, shortened: as §1

[68] = molecular target: WLS (lysine site: K168) (UniProt Q5T9L3)
Procedure, shortened: as §1

[69] = molecular target: YWHAB (lysine site: K70) (UniProt P31946)
Sequence of YWHAB (lysine site: K70) (P31946 whole entry): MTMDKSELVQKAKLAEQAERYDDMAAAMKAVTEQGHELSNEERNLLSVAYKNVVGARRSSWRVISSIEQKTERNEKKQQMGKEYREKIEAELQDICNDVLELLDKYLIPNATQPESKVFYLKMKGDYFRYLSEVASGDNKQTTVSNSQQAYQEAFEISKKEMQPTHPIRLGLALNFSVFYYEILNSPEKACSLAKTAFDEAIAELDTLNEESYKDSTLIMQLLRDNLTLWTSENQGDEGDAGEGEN
Procedure, shortened: as §1

[70] = molecular target: YWHAZ (lysine site: K85) (UniProt P63104)
Procedure, shortened: as §1

Measured: lysine labeling ratio R10:1

C#CCNC(=O)CCSSCCC(=O)NCCc1ccc(C=O)c(C=O)c1
active: [3] 1.27 | [8] 1.51 | [9] 0.81 | [10] 1.18 | [12] 1.52 | [15] 1.22 | [17] 1.59 | [19] 0.745 | [20] 1.99 | [29] 1.72 | [32] 0.864 | [33] 1.3 | [35] 0.785 | [37] 0.841 | [39] 0.957 | [40] 0.563 | [42] 1.58 | [48] 0.82 | [49] 1.8 | [53] 1.47 | [55] 1.99 | [57] 0.603 | [64] 1.94
inactive: [1] 6.28 | [2] 2.72 | [4] 3 | [5] 4.07 | [6] 2.77 | [7] 2.98 | [11] 2.59 | [13] 5.32 | [14] 2.12 | [16] 2.43 | [18] 4.21 | [21] 5.53 | [22] 6.19 | [23] 2.84 | [24] 3.88 | [25] 6.93 | [26] 3.03 | [27] 3.29 | [28] 4.46 | [30] 3.9 | [31] 2.58 | [34] 9.63 | [36] 2.7 | [38] 2.06 | [41] 3.07 | [43] 4.25 | [44] 7.37 | [45] 3.52 | [46] 2.01 | [47] 4.06 | [50] 3.68 | [51] 4.79 | [52] 4.2 | [54] 4.28 | [56] 2.54 | [58] 3.39 | [59] 3.6 | [60] 5.31 | [61] 5.69 | [62] 9.28 | [63] 2.31 | [65] 2.47 | [66] 5.33 | [67] 9.23 | [68] 5.48 | [69] 3.41 | [70] 3.38
